Bioassay records: PubChem BioAssay, National Center for Advancing Translational Sciences (NCATS)
p53ts 32C tox: kills p53ts cells at the permissive temperature. H1299-p53A138V at 32C, ATP luminescence viability, 24 h. Potency, µM (series often up to 46.1 µM), inactives show top-dose activity change, negative = cytotoxicity, most hits filed as cytotoxic. 0.93% of 130,000 active;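 also: 0% = DMSO and -100% = full killing by reference compound; nearly all actives have a fitted effect of over 55% in size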
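Cells: H1299 p53ts (A138V), 600/well, pre-incubated 16–30 h at 37C. Cpd up to 46 uM, 24 h, 32C. Readout: ATPlite luminescence, 20 min RT. Normalization: DMSO vs tamoxifen 100 uM. AC50 by Hill equation.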
Peg3 imprint: induces erasure of genomic imprints in mouse ES cells; mouse ES Peg3-LacZ reporter, beta-gal luminescence, 40 h; Potency, µM (highest dose often 60.7 µM), without a hit: at the highest dose activity change, positive = activation, usual class: activators; 0.02% of 110,000 active
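Imprint erasure is scored as LacZ activity from the silenced maternal Peg3 allele in feeder-free female ES cells cultured 40 h with LIF. Luminescence is normalized to in-plate negative controls and fitted to the Hill equation.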
IkB sig inh: IkB pathway inhibition in ABC-DLBCL cells. Potency, µM (series often up to 57.1 µM), for inactives: at the top dose IkBa stabilization activation. 0.04% of 110,000 active. AID 445. ABC-DLBCL IkBa-CBG/CBR dual luciferase ratio, 4 h; response scale: scaled: untreated 0%, proteasome inhibitor 100%; active = well fitted curve in the direction sought with a large enough effect in the signal ratio, not every such curve was filed as active; inconclusive = small, poorly fitted or top-dose-only effect, or a change in a side signal; the % refers to the signal ratio;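 also: the direction sought is a rising ratio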
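Luminescence ratio of IκBα-fused green versus native red beetle luciferase in OCI-Ly3 cells, 4 h post-doxycycline with compound; red signal alone, scaled from basal (0%) to zero light (-100%), flagged nonspecific or cytotoxic effects.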
p53ts 39C tox: kills p53ts cells at the nonpermissive temperature; H1299-p53A138V viability at 39C, ATP luminescence, 24 h; Potency, µM (highest dose often 46.1 µM), for inactives: top-dose activity change, negative = cell killing, actives largely listed as cytotoxic; 1.5% of 130,000 active; also: % is scaled to controls: 0 for no effect and ±100 for the full control effect; nearly all actives have a fitted effect of over 55% in size
Numbers without * were called inactive; ? = inconclusive; nt = no result given; ! = not active in a repeat; [ ] = remark or other dose. Rows were chosen to be rich in hits. Some 1.8% of all compounds tested hit in one or more screens of this group. Unless noted, calls follow the shape of the dose curve; as a rule, active = well fitted curve in the direction sought with a large enough effect; inconclusive = small, poorly fitted or top-dose-only effect, or another doubt; inactive = no such curve, though single readings can be large; an effect the other way counts as inactive or inconclusive. Potency is read from the fitted curve at half-maximal effect.

SMILES	p53ts 32C tox	Peg3 imprint	IkB sig inh	p53ts 39C tox
CC1CCC2C(=O)OC(CN=[N+]=[N-])CN2C1c1ccc(Br)cc1 (stereo not drawn)	-1%[9.22 µM]	nt	nt	-2%[9.22 µM]
Cc1ccc(C)c2[nH]c(=O)c(CCNC(=O)c3cc4ccccc4o3)cc12	16%	5%	-2%	-12%
Cc1ccc(NC(=O)C(=O)NCC(c2cccnc2)N2CCOCC2)cc1Cl (stereo not drawn)	?	-11%[10.9 µM]	?	20µM*
COc1cc(NC(=O)c2ccc3oc(=O)c(S(=O)(=O)c4ccccc4)cc3c2)cc(OC)c1	16µM*	-6%[10.9 µM]	?	?
CCc1ccc(OCC(=O)Nc2ccc(Cl)c(-c3nc4cc(C)cc(C)c4o3)c2)cc1	3%	-10%[10.9 µM]	-1%	-16%
O=c1cc(-c2ccccc2)nc2cc(-c3ccc(F)cc3)[nH]n12	-20%	-37%[10.9 µM]	?	10µM*
Cc1nn(C(=O)c2ccc3c(c2)OCO3)c(N)c1-c1ccccc1	13µM*	-15%	12%	?
Cc1ccc(NC(=O)c2cc3ccccn3n2)cc1F	13µM*	-22%[10.9 µM]	4%	?
Cc1nn(C)c2c1c(C(F)(F)F)cc(=O)n2C(C)C(=O)NCCC(C)C (stereo not drawn)	7%	-13%[10.9 µM]	?	2%
O=S1(=O)Nc2c(ccc3cccnc23)-c2ccccc21	16%	-32%	0.79µM*	-18%
Cc1cc(C)c(S(=O)(=O)NCc2ccc3c(c2)CCN3C(=O)c2ccccc2)c(C)c1	8%	-6%[10.9 µM]	1%	-24%
O=C(Nc1ccc2nc(-c3ccco3)[nH]c2c1)c1ccco1	7.9µM*	-41%	3%	16µM*
CSc1ccc(/C=C/c2nc3ccccc3n2S(=O)(=O)c2cccc(Cl)c2)cc1	3.2µM*	-25%[10.9 µM]	?	4µM*
Cc1c(-c2ccc(O)cc2)nn(-c2ccc(O)cc2)c1-c1ccc(OCCN2CCCCC2)cc1	?	-22%	?	32µM*
O=C(c1ccc(OCCN2CCCCC2)cc1)c1c(-c2ccc(O)cc2)sc2cc(O)ccc12	20µM*!	-23%	3%[25.6 µM]	25µM*!
CCCCCCn1c(CN2CCC(C)CC2)nc2c1c(=O)n(C)c(=O)n2C	-17%	-15%	-2%	8%
O=C(Cn1c(=O)n(Cc2ccccc2)c(=O)c2sc3ccccc3c21)Nc1ccc(F)cc1	?	-13%[10.9 µM]	?	10µM*
CCOc1ccc(C2=CC(c3cccc(Br)c3)n3c(nc4ccccc43)N2)cc1Cl (stereo not drawn)	-7%	-22%[10.9 µM]	6%	-18%
Clc1cccc(-n2ncc3c(N4CCCCC4)ncnc32)c1	3.2µM*	-41%[10.9 µM]	?	6.3µM*
COc1cc2cc3c4c(cc(OC)c(OC)c4c2cc1OC)CCN3C	32µM*	-47%	3%[11.4 µM]	32µM*
Cc1ccc(C)c(CN2C(=O)c3ccccc3S(=O)(=O)c3ccc(C(=O)NCCCN4CCCC(C)C4)cc32)c1 (stereo not drawn)	-1%	-17%[10.9 µM]	?	?
COC(=O)C/C=C\[C@@H](C)[C@@H](/C=N\OC[C@@H](O)[C@H]1O[C@H]2OC(C)(C)O[C@H]2[C@@H]1O)NS(=O)(=O)c1ccc(C)cc1	5%[9.22 µM]	nt	nt	3%[9.22 µM]
COc1ccc(C(=O)COC(=O)C(CC(C)C)N2C(=O)c3ccccc3C2=O)cc1 (stereo not drawn)	16µM*	nt	nt	?
O=C(c1ccc(Br)o1)N1CCN(c2ccc3nnc(-c4ccccc4)n3n2)CC1	13µM*	-39%	?	-5%
CC(C)(C)c1ccc(C2Sc3ccccc3NC3=C2C(=O)c2ccccc23)cc1 (stereo not drawn)	-5%	-16%[10.9 µM]	?	2%
SMILES	p53ts 32C tox	Peg3 imprint	IkB sig inh	p53ts 39C tox
CC1CCCN(CCCNC(=O)c2ccc3c(c2)N(Cc2ccc(Cl)cc2)C(=O)c2ccccc2S3(=O)=O)C1 (stereo not drawn)	?	-12%[10.9 µM]	?	10µM*
O=C(/C(C=Nc1ccc(Br)cc1)=C(/O)c1ccco1)C(F)(F)F	11µM*	nt	nt	11µM*
CCOc1ccc(OCc2cccc(C(=O)N3CCOCC3)c2)cc1	10µM*	-99%	?	13µM*
CCS(=O)(=O)c1ncc(N(Cc2ccccc2)Cc2ccco2)c(C(=O)Nc2cccc(Cl)c2C)n1	4%	-6%[10.9 µM]	?	3%
Cc1cccc(N/C=C/C(=O)c2cccs2)c1C	nt	nt	nt	10µM*
N#CC1=C(c2ccccc2)N=P(N2CCOCC2)(N2CCOCC2)N=C1N1CCOCC1	-7%	1%	1%	-6%
CCCc1nc2ccccc2c(=O)n1/N=C/c1ccc(O)cc1	12%	-13%	4%	-7%
Fc1ccc(C(c2nnc(-c3ccccc3)o2)N2CCN(c3ccccc3)CC2)c(Cl)c1 (stereo not drawn)	-2%	-13%[10.9 µM]	?	1%
CO[C@@H]1COC(=O)C/C=C\[C@@H](C)[C@H](OC)COC(=O)[C@H](COCc2ccccc2)NC(=O)C/C=C\[C@H]1C	11%[9.22 µM]	nt	nt	11%[9.22 µM]
CC(C)c1ccc(NC(=O)c2ccc3c(c2)CCCN3S(C)(=O)=O)cc1	13µM*	-16%[10.9 µM]	1%	-28%
O=C(O)c1c(Cl)c(Cl)c(Cl)c(Cl)c1-c1c2cc(I)c(=O)c(I)c-2oc2c(I)c(O)c(I)cc12	nt	-24%	nt	nt
